Inconclusive results are not listed. Activity calls are given as the source filed them. Unless noted, calls come from the whole dose curve; as a rule, active = well fitted curve in the direction sought with a large enough effect; inconclusive = small, poorly fitted or top-dose-only effect, or another doubt; inactive = no such curve, though single readings can be large; an effect the other way counts as inactive or inconclusive.
How the values were obtained:
[1] = P-glycoprotein substrates identified in KB-3-1 adenocarcinoma cell line, qHTS therapeutic library screen (AID 1346986); note: nearly all actives have a fitted effect of over 60% in size
How it was run: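 Dose-response cytotoxicity, KB-3-1 vs P-gp-high KB-8-5-11, no colchicine in assay medium. Read: CellTiter-Glo at 72 h.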

[2] = biological target: Calcium and integrin-binding protein 1 (Homo sapiens) (UniProt Q99828); test: Primary qHTS for Identification of Calcium Integrin Binding Protein 1 (CIB1) Competitor (AID 1508620);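 note: GST tagged CIB1 binding a fluorescein labelled alphaIIb integrin peptide tracer; top concentration of the series differs between compounds; % is set by controls: 0 for no effect and ±100 for the full control effect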
Chain of Calcium and integrin-binding protein 1 (Homo sapiens) (Q99828 whole entry, looked up): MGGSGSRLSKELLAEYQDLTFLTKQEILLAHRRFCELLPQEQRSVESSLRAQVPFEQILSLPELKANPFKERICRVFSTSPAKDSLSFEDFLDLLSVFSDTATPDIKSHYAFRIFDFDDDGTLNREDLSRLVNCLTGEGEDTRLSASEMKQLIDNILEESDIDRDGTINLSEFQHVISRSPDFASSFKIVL
How it was run: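 CIB1-GST (1 uM final) and compound incubated 15 min at room temperature before adding FITC-alphaIIb peptide tracer (100 nM final). Competition for binding read by fluorescence polarization (ex 480, em 540) after another 15 min at room temperature.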

[3] = Primary fluorescence-based thiol-reactive (MSTI) qHTS assay for identification of artifact compounds. (AID 1845221); note: nearly all actives have a fitted effect of over 65% in size; note: potency is the fitted concentration of half-maximal effect
How it was run: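 In PBS pH 7.4 with 2% DMSO, each compound met 4 uM MSTI for one hour at ambient temperature, shielded from light, before fluorescence detection.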

[4] = tested on: KB-3-1; test: Cytotoxic Profiling of Annotated Libraries Using Quantitative High-Throughput Screening (AID 1296008); conditions: Five cell lines viability, CellTiter-Glo ATP luminescence, 48-72 h; max response: stronger effect = lower value; note: nearly all actives have a fitted effect of over 60% in size; note: potency is the fitted concentration of half-maximal effect
How it was run: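 Cytotoxicity was measured as CellTiter-Glo ATP luminescence, read after 10 min at room temperature. Compound treatment of the cells lasted 48 or 72 hr at 37 degrees Celsius in a qHTS format.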

[5] = tested on: HACAT; test: qHTS assay to identify novel small-molecules to repurpose for Merkel cell carcinoma treatment (AID 1296009); conditions: MCC and control cell lines, CellTiter-Glo viability, 72 h; at 44.8 µM (top of the series) unless noted; note: nearly all actives have a fitted effect of over 60% in size
How it was run: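 Cell viability measured by CellTiter-Glo following 72 hr compound treatment at 37 degree celsius, with NPC and MIPE libraries tested in 8- and 11-point concentration series.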

[6] = tested on: CAOV3; test: Primary qHTS to identify gynecologic anti-cancer compounds using libraries of approved drugs and bioactive compounds (AID 1345084); conditions: Gynecologic cancer cell panel viability, ATPlite luminescence, 48 h; series mostly up to 57.5 µM; note: nearly all actives have a fitted effect of over 55% in size; note: potency is the fitted concentration of half-maximal effect; for activity change, negative = cytotoxicity: % is set by controls: 0 for no effect and ±100 for the full control effect
How it was run: (§1)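 Five-concentration response, 48 h; readout is ATP-driven luciferase luminescence.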

[7] = tested on: JEG-3; test: as above; conditions: Gynecologic cancer cell panel viability, ATPlite luminescence, 48 h; series mostly up to 57.5 µM
How it was run: as §1

[8] = tested on: Zika virus NS2B-NS3 protease (unlinked complex); test: Primary screen GU Rhodamine qHTS for Zika virus inhibitors: Unlinked NS2B-NS3 protease assay (AID 1347159); note: % is set by controls: 0 for no effect and ±100 for the full control effect; nearly all actives have a fitted effect of over 60% in size
How it was run: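 Unlinked NS2B/NS3, 25 nM; Rhod110 peptide, 1.5 microM; compounds, up to 114 microM. Reaction run 15 min at RT in 10 mM Tris-HCl pH 8.0, 0.01% Tween 20; kinetic fluorescence change fitted with a 4-parameter Hill model.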

[9] = biological target: Cytochrome P450 2D6 (Homo sapiens) (UniProt P10635); test: Cytochrome P450 family 2 subfamily D member 6 (CYP2D6) small molecule antagonists: luciferase biochemical (cell-free) qHTS assay (AID 1645840; active = well fitted curve in the direction sought with a large enough effect in the repeat runs; an effect the other way counts as inactive or inconclusive; note: nearly all actives have a fitted effect of over 55% in size; note: potency is the fitted concentration of half-maximal effect)
Chain of Cytochrome P450 2D6 (Homo sapiens) (P10635 whole entry, looked up): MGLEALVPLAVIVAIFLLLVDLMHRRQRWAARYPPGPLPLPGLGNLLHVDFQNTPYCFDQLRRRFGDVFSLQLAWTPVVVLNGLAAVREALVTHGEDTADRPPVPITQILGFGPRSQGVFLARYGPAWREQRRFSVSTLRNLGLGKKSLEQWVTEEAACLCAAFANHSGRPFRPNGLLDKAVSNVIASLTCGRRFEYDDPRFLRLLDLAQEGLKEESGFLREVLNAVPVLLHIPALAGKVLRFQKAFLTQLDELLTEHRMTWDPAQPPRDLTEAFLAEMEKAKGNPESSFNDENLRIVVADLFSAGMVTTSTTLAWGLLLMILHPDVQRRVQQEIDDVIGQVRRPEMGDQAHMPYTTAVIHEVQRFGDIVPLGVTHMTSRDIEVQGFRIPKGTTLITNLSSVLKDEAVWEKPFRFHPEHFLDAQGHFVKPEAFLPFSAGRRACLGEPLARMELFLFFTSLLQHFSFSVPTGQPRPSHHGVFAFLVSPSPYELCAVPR
How it was run: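 P450-Glo CYP2D6 system: proluciferin substrate converted by enzyme to luciferin, read by luminescence proportional to activity. Enzyme-substrate mix with compound 10 min at room temperature, then NADPH regeneration 1 h before detection reagent.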

[10] = biological target: Cytochrome P450 2C9 (Homo sapiens) (UniProt P11712); test: Cytochrome P450 family 2 subfamily C member 9 (CYP2C9) small molecule antagonists: luciferase biochemical (cell-free) qHTS assay (AID 1645842; active = well fitted curve in the direction sought with a large enough effect in the repeat runs; an effect the other way counts as inactive or inconclusive; note: nearly all actives have a fitted effect of over 55% in size; note: potency is the fitted concentration of half-maximal effect)
Chain of Cytochrome P450 2C9 (Homo sapiens) (P11712 whole entry, looked up): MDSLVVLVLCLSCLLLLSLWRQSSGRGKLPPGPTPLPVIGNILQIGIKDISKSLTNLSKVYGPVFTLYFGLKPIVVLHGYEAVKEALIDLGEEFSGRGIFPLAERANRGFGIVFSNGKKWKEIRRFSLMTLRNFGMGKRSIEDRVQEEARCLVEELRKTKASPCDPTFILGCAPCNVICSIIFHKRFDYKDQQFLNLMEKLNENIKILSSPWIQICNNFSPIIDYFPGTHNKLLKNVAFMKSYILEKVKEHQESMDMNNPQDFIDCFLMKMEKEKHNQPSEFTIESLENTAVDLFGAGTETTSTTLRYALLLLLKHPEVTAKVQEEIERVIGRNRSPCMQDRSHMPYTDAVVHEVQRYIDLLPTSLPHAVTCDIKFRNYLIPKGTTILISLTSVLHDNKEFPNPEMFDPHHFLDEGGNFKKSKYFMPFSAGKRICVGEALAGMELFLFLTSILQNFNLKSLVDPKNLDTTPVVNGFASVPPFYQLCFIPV
How it was run: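 P450-Glo CYP2C9 system: proluciferin substrate with enzyme in mix containing 0.4% BSA, 10 min at room temperature, then NADPH regeneration solution added and incubated 1 h at 37C. Detection reagent stopped reaction; luminescence read after 20 min as RLU.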

[11] = biological target: Catechol O-methyltransferase (Homo sapiens) (UniProt P21964); test: Confirmatory Screen for Target Class Profiling of Small Molecule Inhibitors of Methyltransferases (AID 1745852); conditions: MTase-Glo luminescence, SAH detection, recombinant enzyme; measured here: COMT max response; stronger effect = lower value; for activity change, negative = inhibition: % is set by controls: 0 for no effect and ±100 for the full control effect
Chain of Catechol O-methyltransferase (Homo sapiens) (P21964 whole entry, looked up): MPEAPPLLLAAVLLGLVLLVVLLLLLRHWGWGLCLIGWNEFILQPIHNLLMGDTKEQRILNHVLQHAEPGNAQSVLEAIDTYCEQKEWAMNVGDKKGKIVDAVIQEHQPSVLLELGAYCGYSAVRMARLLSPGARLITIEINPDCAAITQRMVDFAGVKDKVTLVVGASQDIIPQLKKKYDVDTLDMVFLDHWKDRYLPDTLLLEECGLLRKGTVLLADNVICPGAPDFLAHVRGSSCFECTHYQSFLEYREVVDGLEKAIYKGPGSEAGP

[12] = biological target: Guanidinoacetate N-methyltransferase (Homo sapiens) (UniProt Q14353); test: as above; conditions: activity change, negative = inhibition: at 57.3 µM (top of the series) unless noted
[13] = biological target: Nicotinamide N-methyltransferase (Homo sapiens) (UniProt P40261); test: as above; conditions: MTase-Glo luminescence, SAH detection, recombinant enzyme; measured here: NNMT max response; stronger effect = lower value
Chain of Nicotinamide N-methyltransferase (Homo sapiens) (P40261 whole entry, looked up): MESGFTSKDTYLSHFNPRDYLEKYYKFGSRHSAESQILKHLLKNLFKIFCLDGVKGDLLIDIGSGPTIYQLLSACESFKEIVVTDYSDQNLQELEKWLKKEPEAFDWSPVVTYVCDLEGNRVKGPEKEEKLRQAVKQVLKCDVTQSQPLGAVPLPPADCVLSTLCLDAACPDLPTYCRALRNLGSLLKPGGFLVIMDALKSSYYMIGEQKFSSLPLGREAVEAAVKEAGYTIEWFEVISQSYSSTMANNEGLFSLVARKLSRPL

[14] = qHTS drug screen for cell cycle checkpoint inhibitors in PARPi-resistant BRCA-mutant ovarian cancer cell lines. (AID 1963452; calls by dose curve; note: potency is the fitted concentration of half-maximal effect); conditions: PEO1/OlaR viability, CellTiter-Glo luminescence, 96 h; for Z-AUC: stronger effect = lower value
How it was run: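 PEO1, PEO4 and PEO1/OlaR ovarian cancer cells, 600 per well, exposed 96 h at 37C to a dilution series. Viability read by CellTiter-Glo luminescence, normalized to DMSO and empty wells; activity summarized as Z-AUC.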

[15] = tested on: SKOV3; test: Primary qHTS to identify gynecologic anti-cancer compounds using libraries of approved drugs and bioactive compounds (AID 1345084); conditions: Gynecologic cancer cell panel viability, ATPlite luminescence, 48 h; series mostly up to 57.5 µM; note: nearly all actives have a fitted effect of over 55% in size; note: potency is the fitted concentration of half-maximal effect; for activity change, negative = cytotoxicity: % is set by controls: 0 for no effect and ±100 for the full control effect
How it was run: as §1

[16] = tested on: Zika virus NS2B-NS3 protease (linked construct); test: Primary screen NINDS Rhodamine qHTS for Zika virus inhibitors (AID 1347160); note: nearly all actives have a fitted effect of over 55% in size
How it was run: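 Single-chain NS2B-NS3 protease, 25 nM, pH 8.0; compounds preincubated 15 min. Activity: Rhodamine110 release from 1.5 microM substrate over 15 min, room temperature, data fitted to 4-parameter Hill.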

[17] = Primary redox qHTS assay for identification of artifact compounds. (AID 1845223);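 note: 0% = DMSO and 100% = reference compound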
How it was run: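 Redox-cycling detection via DTT (250 uM final) oxidation coupled to Amplex Red (25 uM)/HRP (250 mU/mL) in HBSS. 15 min preincubation plus 30 min after DTT, room temperature. Ex/Em 525/598 nm; 4-parameter Hill fit against DMSO and 10 uM DA3003.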

[18] = measured here: PEO1 parental Z-AUC

C[C@@H]1[C@H](O)[C@@H](C)/C=C/C=C/CC/C=C/C=C/C=C/C=C/[C@H](O[C@H]2O[C@@H](C)[C@H](O)[C@@H](N)[C@H]2O)C[C@@H]2O[C@](O)(C[C@@H](O)[C@H](O)CC[C@@H](O)C[C@@H](O)C[C@@H](O)CC(=O)O[C@H]1C)C[C@H](O)[C@H]2C(=O)O
inactive: Potency [1] | Potency [2] | Potency [3] | outcome [4] | outcome [5] inactive [at 17.4 µM] | Potency [6] | Potency [7]

CN(C)c1cc2c(cc1Sc1nc3c(N)nccc3n1CCNCC(C)(C)C)OCO2
-4.13%: activity change, negative = inhibition [12]
-1: Z-AUC ([14]; measured here: PEO4 Z-AUC)
-1.43: Z-AUC [14, 18]
active: Potency [9] 952 nM | Potency [10] 3790 nM | Potency [14] 1550 nM | Potency [4] 731 nM | Potency [6] 1120 nM | Potency [7] 11200 nM | Potency [15] 5620 nM
-41.4%: activity [13]
-13.6%: activity [11]
inactive: Potency [8] | Potency [2]

O=C(CC1NCCC[C@H]1O)Cn1cnc2cc(Br)c(Cl)cc2c1=O (stereo partly specified)
inactive: Potency [9] | Potency [10] | max response [4] -10.5%

CC[C@H]1C2CC3[C@@H]4N(C)c5ccccc5[C@]45C[C@@H]([C@H]2[C@H]5O)N3[C@@H]1O
inactive: Potency [8] | Potency [16] | Potency [17] | max response [4] 0.117% | Potency [6] | Potency [7] | Potency [15]

CC1=CC(=O)[C@@H](O)[C@]2(C)C3[C@@H](O)[C@@H]4OC(=O)[C@@H]([C@H]4C)[C@]3(C)C(=O)C[C@@H]12 (stereo partly specified)
inactive: Potency [8] | Potency [16] | Potency [2] | Potency [3] | Potency [6] | Potency [7]
active: Potency [4] 4530 nM

CO[C@H]1[C@H](O)[C@H](O[C@H]2CC[C@]3(C=O)C4CC[C@]5(C)[C@H](C6=CC(=O)OC6)CC[C@]5(O)C4CC[C@@H]3C2)O[C@@H](C)[C@@H]1O (stereo partly specified)
active: Potency [4] 39.9 nM | Potency [6] 100 nM
inactive: Potency [8] | Potency [16]

C=C(CO)C(=O)O[C@H]1CC(=C)[C@@H]2C[C@H](O)C(=C)[C@@H]2[C@H]2OC(=O)C(=C)[C@@H]21
-80.9%: activity [11]
inactive: Potency [1] | Potency [16] | Potency [2] | Potency [3] | Potency [17] | outcome [4] | Potency [6] | Potency [7] | Potency [15]
-4.37%: activity change, negative = inhibition [12]
-6.26%: activity [13]

O=C(OC[C@H]1O[C@@H](Oc2ccc(O)cc2CO)[C@H](O)[C@@H](O)[C@@H]1O)c1ccccc1
inactive: Potency [2] | Potency [17] | max response [4] 4.17% | Potency [6] | Potency [7]
active: Potency [3] 3670 nM

CC(C)(C)[C@]1(O)C[C@@H]2OC(=O)C[C@@]23C(=O)O[C@@H]2OC(=O)[C@@H](O)[C@]213
inactive: Potency [8] | Potency [16] | Potency [2] | Potency [3] | Potency [17] | max response [4] -3.84% | Potency [7] | Potency [15]

C[C@]12CC[C@H](O)C[C@H]1CC[C@@H]1[C@@H]2[C@H](O)C(=O)[C@]2(C)[C@@H](c3ccc(=O)oc3)CC[C@]12O
inactive: Potency [8] | Potency [16] | Potency [3] | Potency [17]
active: Potency [4] 46.1 nM

CO[C@H]1[C@@H](O)[C@@H](C)O[C@@H](O[C@@H]2C=C3C(OC(C)=O)CC4(O)C(CC[C@]5(C)[C@@H](C6=CC(=O)OC6)CC[C@]45O)[C@@]3(C)CC2)[C@@H]1O (stereo partly specified)
active: Potency [4] 385 nM | Potency [6] 501 nM | Potency [15] 282 nM
inactive: Potency [8] | Potency [16] | Potency [2] | Potency [3]

COc1ccc2c3c([nH]c2c1)C(C=C(C)C)N1C(=O)C2CCCN2C(=O)C1C3 (stereo unspecified)
inactive: Potency [1] | Potency [2] | Potency [17] | outcome [4] | Potency [6] | Potency [7]

CC[C@@H]1C[C@H]2CC[C@H](O2)[C@H](C)C(=O)O[C@@H](C)C[C@@H]2CC[C@@H](O2)[C@@H](C)C(=O)O[C@H](CC)C[C@H]2CC[C@H](O2)[C@H](C)C(=O)O[C@@H](C)C[C@@H]2CC[C@@H](O2)[C@@H](C)C(=O)O1
active: Potency [4] 38.5 nM | Potency [6] 398 nM
inactive: Potency [16] | Potency [2] | Potency [7]

CC(=O)OC[C@]12C[C@H](OC(=O)CC(C)C)C(C)=C[C@H]1O[C@@H]1[C@H](O)C[C@@]2(C)[C@]12CO2
active: Potency [4] 709 nM | Potency [6] 4470 nM
inactive: Potency [16] | Potency [2] | Potency [3] | Potency [17]

COC1CC(O[C@H]2CC[C@@]3(C)C(CCC4C3CC[C@]3(C)[C@@H](C5=CC(=O)OC5)CC[C@]43O)C2)OC(C)C1O (stereo partly specified)
active: Potency [4] 159 nM | Potency [6] 178 nM | Potency [15] 126 nM
inactive: Potency [8] | Potency [16] | Potency [3] | Potency [17]

CO[C@H]1C[C@H](O[C@H]2CC[C@@]3(C)C(=CCC4C3CC[C@]3(C)[C@@H](C5=CC(=O)OC5)CC[C@]43O)C2)O[C@@H](C)[C@@H]1O[C@@H]1O[C@H](CO[C@@H]2O[C@H](CO)[C@@H](O)[C@H](O)[C@H]2O)[C@@H](O)[C@H](O)[C@H]1O (stereo partly specified)
inactive: Potency [16] | Potency [2] | max response [4] 4.69% | activity change, negative = cytotoxicity [6] 17.9% [at 11.6 µM] | activity change, negative = cytotoxicity [7] 16.2% [at 11.6 µM]

N#Cc1ccc([C@H]2CCCC[C@H]2O)cc1C(F)(F)F
active: Potency [10] 26800 nM
inactive: Potency [8] | Potency [16] | Potency [2] | Potency [3] | Potency [17] | max response [4] -5.63% | Potency [6] | Potency [7]

CN[C@@H]1C[C@H]2O[C@@](C)([C@@H]1OC)n1c3ccccc3c3c4c(c5c6ccccc6n2c5c31)C(=O)NC4
-2.16: Z-AUC ([14]; measured here: PEO4 Z-AUC)
inactive: Potency [2] | Potency [3] | Potency [17] | Z-AUC [14] -2.43
-2.26: Z-AUC [14, 18]
active: Potency [4] 130 nM | Potency [15] 316 nM
